beta cell repl – induces beta-cell replication in MIN6 cells; MIN6 cells proliferation, ATPlite luminescence, 48 h; cells starved in 0.2% serum; 100% = growth in 10% serum; 330,000 tested, 0.29% active; proliferation, % at 10 µM; AID 2380;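 active = compounds whose signal lies at least 3.5 SD above the mean of all wells on their plate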;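 also: 0% = DMSO-treated cells in low-serum medium and 100% = 10% serum control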
A1 inh – inhibitors of the anti-apoptotic protein A1, read as caspase activation; 330,000 tested, 0.066% active; AID 2462; caspase activation, % (test concentration not listed); MEF A1-2A-BIM cells, Caspase-Glo 3/7 luminescence, 3 h; percent of clofoctol response, vehicle zero;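 active = over half of replicate activation scores above 10%, or exactly half above 10 with the replicate mean above 10; inconclusive = replicate mean below 10 yet half the replicates above 10; inactive = over half of replicates below 10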
APOBEC3G inh – blocks human APOBEC3G single-stranded DNA deamination | 330,000 tested, 0.28% active | inhibition, % at 20 µM | AID 493012 | Q9HC16 | recombinant A3G, ssDNA deamination FAM/TAMRA fluorescence;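 active = inhibition of at least 40% at 20 µM, with no more than 30% in the related APOBEC3A deaminase screen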;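 also: plate controls were DMSO wells with A3G for no effect and wells lacking A3G enzyme for full effect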
Target sequence (Q9HC16 whole entry, looked up): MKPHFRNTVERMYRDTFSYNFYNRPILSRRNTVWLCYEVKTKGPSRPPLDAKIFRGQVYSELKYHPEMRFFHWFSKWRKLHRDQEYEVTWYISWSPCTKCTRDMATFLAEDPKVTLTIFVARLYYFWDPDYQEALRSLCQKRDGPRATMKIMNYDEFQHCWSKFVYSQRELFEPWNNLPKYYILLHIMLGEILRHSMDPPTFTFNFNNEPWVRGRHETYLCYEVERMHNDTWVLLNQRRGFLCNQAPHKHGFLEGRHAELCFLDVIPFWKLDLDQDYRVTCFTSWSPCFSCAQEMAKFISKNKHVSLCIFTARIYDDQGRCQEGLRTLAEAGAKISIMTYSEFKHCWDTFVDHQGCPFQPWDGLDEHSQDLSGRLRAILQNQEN
A3A deaminase – blocks human APOBEC3A ssDNA deamination; inhibition, % at 20 µM; recombinant A3A, FAM/TAMRA ssDNA deamination fluorescence; 330,000 tested, 0.41% active;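 active = at least 40% inhibition at 20 µM here, with at most 30% in a related deaminase screen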;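 also: plate controls were A3A with DMSO for no effect and wells lacking A3A enzyme for full effect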
Target sequence (P31941 whole entry, looked up): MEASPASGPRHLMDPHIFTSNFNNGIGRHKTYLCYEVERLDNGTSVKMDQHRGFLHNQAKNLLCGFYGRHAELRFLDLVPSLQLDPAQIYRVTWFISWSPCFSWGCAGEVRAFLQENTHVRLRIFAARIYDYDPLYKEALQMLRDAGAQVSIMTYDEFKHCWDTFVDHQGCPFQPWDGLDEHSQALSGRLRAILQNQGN
APOBEC3A confirm – confirmation of human APOBEC3A DNA deaminase inhibitors | AID 493151 | recombinant A3A, ssDNA deaminase UDG fluorescence assay | shares compounds with A3A deaminase | inhibition, % at 20 µM | 1,400 tested, 63% active;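 active = inhibition reaching a set limit, 80% of the first screen's cutoff, at 20 µM in any replicate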;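 also: plate controls were DMSO wells with A3A for no effect and wells lacking A3A enzyme for full effect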
UDG A3A counter – inhibits UDG, flagging false APOBEC3A inhibitors | AID 504714 | 1,000 tested, under 10 active | inhibition, % at 20 µM | shares compounds with A3A deaminase | UDG counterscreen, FAM/TAMRA uracil oligo fluorescence; call rule not given here
* marks the source's active call; other numbers are inactive results; ? = inconclusive; . = no result given. Hits are enriched below; roughly 1.1% of the tested compounds scored in any of these assays.

SMILES	beta cell repl	A1 inh	APOBEC3G inh	A3A deaminase	APOBEC3A confirm	UDG A3A counter
COC(=O)c1[nH]c2ccc(Cl)cc2c1NC(=O)CN1CCc2cc(OC)c(OC)cc2C1	-2.8	0.5	8.9	41.2*	60.5*	-3.0
CCOC(=O)c1nn(-c2ccccc2C)c(=O)c2c(N)scc12	-0.3	0.0	28.8	0.5	.	.
Oc1ccc(Nc2nc3ccccc3nc2Nc2ccc(O)cc2)cc1	-5.5	2.3	-7.1	41.9*	42.9*	0.6
O=C(CSc1nnc(NC(=O)c2ccc3c(c2)OCO3)s1)NCc1ccco1	-6.1	-9.3	-3.1	88.0*	-2.2	1.8
O=[N+]([O-])c1ccc(N/N=C/c2cccnc2)cc1	-2.1	1.3	0.7	-4.9	.	.
O=C(O)c1cc(Cl)c2c(c1)OCO2	0.2	0.6	8.1	42.8*	27.1	.
Cc1ccc(S(=O)(=O)NCCC(=O)NC2CC2)cc1	-0.6	0.3	-3.5	-4.1	.	.
CC1C[N+](=C2C=C(N3CCOCC3)CC(C)(C)C2)CC(C)O1 (stereo not drawn)	1.2	0.2	18.2	56.9*	65.5*	0.7
Cc1cc(C#N)c2ccccc2n1	0.4	-0.5	-5.7	-17.0	.	.
Cc1[nH]n(-c2cccc(Cl)c2)c(=O)c1C=NCc1ccco1	-2.8	-6.9	5.6	44.2*	3.2	.
C[N+]1(C)CCC(=C2c3ccccc3CC(=O)c3sccc32)CC1	-3.3	0.5	27.6	52.2*	53.2*	.
CCCCCn1ccc(=N)cc1	-4.1	-1.0	28.4	62.2*	71.8*	-3.4
CCOC(=O)C1=C(C)N=C2SCCC(=O)N2C1c1cc(Br)ccc1OC (stereo not drawn)	-4.8	1.1	-4.5	40.4*	-6.6	-1.2
CN(c1ccccc1)S(=O)(=O)c1ccc(Cl)c(C(=O)Nc2ccccc2N2CCOCC2)c1	1.9	.	-10.5	-3.2	.	.
CCOc1cc(N2CCOCC2)c(OCC)cc1NC(=O)c1c(C)noc1C	-3.4	.	5.6	43.2*	7.8	.
O=C(NCc1ccc2c(c1)OCO2)c1cc(-n2cnnc2)ccc1Cl	-2.0	0.2	11.7	57.2*	71.9*	-0.9
O=C1C=C(c2ccccc2C(F)(F)F)C[C@@H](c2ccc3c(c2)OCO3)C1	-1.6	0.9	-4.6	-2.3	.	.
CSc1ccccc1NC(=O)COC(=O)CCc1ccccc1	-1.1	-0.7	4.0	4.7	.	.
Cc1cc(C)cc(OCC(=O)N2N=C(C(F)(F)F)CC2(O)C(C)(C)C)c1 (stereo not drawn)	-0.7	0.0	18.7	56.5*	47.6*	-1.4
Nc1c(-c2ccc(Cl)cc2)cnc2c(-c3ccccc3)cnn12	-2.1	-3.1	-5.1	-0.1	.	.
CCOC(=O)c1ccc(-n2cncn2)nc1	0.0	-1.3	-0.8	-2.1	.	.
N#CCC(=O)N/N=C/c1cn(Cc2ccccc2C#N)c2ccccc12	-0.9	0.0	18.4	56.3*	71.9*	3.1
COc1ccc(CCNC(=O)CCN2C(=O)c3ccccc3C2=O)cc1OC	0.2	0.2	9.0	3.0	.	.
COc1ccc(NC(=O)CSc2nc3ccc(Nc4nc(N5CCOCC5)nc(N5CCOCC5)n4)cc3s2)cc1	-1.8	3.6	-1.6	-2.8	.	.
O=C(CN1C(=O)NC2(CCSC2)C1=O)NCc1ccccc1 (stereo not drawn)	-2.5	3.2	-9.5	84.2*	-6.4	-2.0
SMILES	beta cell repl	A1 inh	APOBEC3G inh	A3A deaminase	APOBEC3A confirm	UDG A3A counter
C=CCn1c2[n+](c3ccccc3c1=O)CCCCC2	0.5	-0.4	14.4	67.2*	51.9*	-1.7
COC(=O)C1=C(C)N(Cc2ccccc2)C(=NCCCCO)N[C@H]1c1ccccc1	-3.3	-0.5	18.7	51.5*	74.6*	6.0
Cc1c(NC(=O)c2ccc(S(=O)(=O)Nc3ccccc3F)cc2)c(=O)n(-c2ccccc2)n1C	-2.0	0.3	-6.6	-2.2	.	.
O/N=C(\CN1CCCCC1)c1ccccc1	-1.5	1.2	0.6	-0.3	.	.
COc1cc(NS(=O)(=O)c2ccc(NC(=S)NC(=O)/C=C/c3ccco3)cc2)ncn1	2.2	.	22.9	55.0*	73.5*	-3.7
COc1cc(OC)c2ccc(=O)oc2c1C(CCN1CCCC1)c1ccc2c(c1)OCO2 (stereo not drawn)	2.6	-0.4	20.1	64.3*	-0.7	.
COc1ccc(S(=O)(=O)N2CC(C)N(C(=O)N(C)C)C2C)cc1 (stereo not drawn)	-0.3	0.4	-9.5	-0.8	.	.
CCN1C(=O)[C@@H]2[C@@H](c3ccc(-c4ccc(C(C)=O)cc4)cc3)N3CCCC[C@@]3(C(=O)OC)[C@@H]2C1=O	-7.8	-0.4	0.7	1.7	.	.
Cc1ccc(CNC(=O)COC(=O)c2ccc(S(=O)(=O)N3CCCCCC3)cc2)cc1	-1.3	.	-6.2	-4.5	.	.
O=C(NC(Cc1ccccc1)c1nc2ccccc2[nH]1)C1CC(=O)N(c2ccc3c(c2)OCCO3)C1 (stereo not drawn)	-1.5	0.0	21.4	54.8*	4.1	.
CCCN(CCC)C1=CC(=[N+]2CCCC2)CC(C)(C)C1	-2.7	0.0	27.2	59.9*	31.4	.
CO/N=C(\Cn1ncc(N2CCCC2)c(Cl)c1=O)c1ccc(Cl)cc1	-0.6	-0.1	0.4	2.6	.	.
O=C1CC(c2ccco2)CC(O)=C1C=Nc1cc(Cl)ccc1O (stereo not drawn)	-2.9	-0.8	29.2	55.4*	54.3*	.
CCN(C(=O)c1cc2c(=O)n3cccc(C)c3nc2s1)C1CCCCC1	0.0	-0.8	0.7	-0.5	.	.
COC(=O)[C@@]1(C)[C@H]2C(=O)N(C)C(=O)[C@H]2[C@H]2CN=C(SC)N21	.	.	6.3	3.5	.	.
O=C(NCc1csc(-c2cccs2)n1)C1CCCCC1	-2.8	-1.3	-5.7	-1.5	.	.
CC1(C)CC(N2CCOCC2)=CC(=[N+]2CCOCC2)C1	-0.5	0.3	24.6	66.2*	69.3*	0.6
O=C(Nc1ccccc1F)c1ccc(CSc2ncccn2)cc1	-2.3	-6.4	11.6	69.7*	55.2*	-3.3
N#C/C(=C/c1cccn1-c1cccc(C(=O)O)c1)c1ccc(Cl)cc1	-4.2	-0.1	19.8	70.1*	64.5*	.
CC1(C)CC(N2CCCCC2)=CC(=[N+]2CCCCC2)C1	-6.6	-1.3	24.7	59.7*	69.1*	-1.7
Cc1ccc(-n2ncc3c(=O)[nH]c(SCC(=O)N4CC(=O)Nc5ccccc54)nc32)cc1	-4.7	0.2	-7.4	0.6	.	.
Cc1ccnc(NC(=O)COc2ccc3c(c2)CCC3)c1	-3.2	1.0	-2.3	1.8	.	.
Cn1ccsc1=NC(=O)c1ccc(=O)[nH]c1	5.7	-0.2	17.9	58.7*	4.5	.

High-throughput results: PubChem BioAssay, several laboratories
